{"source": "patent US20060069055", "about": "“Delivery of polynucleotides” (published 2006)"}
{"biological_target": "NF-kB p50/p50 homodimer (Homo sapiens, UniProt P19838 P19838:1-433)", "sequence (P19838 1-433, one chain of several)": "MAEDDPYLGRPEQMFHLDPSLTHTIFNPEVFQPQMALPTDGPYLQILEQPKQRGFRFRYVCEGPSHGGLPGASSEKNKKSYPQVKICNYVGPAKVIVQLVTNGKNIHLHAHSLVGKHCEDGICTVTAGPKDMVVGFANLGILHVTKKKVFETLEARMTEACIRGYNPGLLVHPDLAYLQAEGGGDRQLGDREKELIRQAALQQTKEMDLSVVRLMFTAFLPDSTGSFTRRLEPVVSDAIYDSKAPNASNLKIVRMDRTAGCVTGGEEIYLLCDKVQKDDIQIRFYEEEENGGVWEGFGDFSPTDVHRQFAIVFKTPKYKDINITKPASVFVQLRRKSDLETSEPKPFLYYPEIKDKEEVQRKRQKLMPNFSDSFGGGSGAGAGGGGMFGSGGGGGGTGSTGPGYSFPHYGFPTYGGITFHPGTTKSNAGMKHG", "test": "EMSA", "conditions": "protein: extract; tags: nuclear extract of LPS-stimulated THP-1 cells; chain copies: 2 stated; dsDNA, one strand shown", "text": "The EMSA assay was employed to characterize oligonucleotide decoys for the NF-κB transcription factor. […] Using the above modified oligonucleotides to compete for binding for the above-mentioned NF-κB family members, it was possible to compare the binding affinity of these oligonucleotides against the high affinity radiolabeled probe and each other. This assay has also enabled the design of a decoy which selectively binds particular members of the NF-κB family. By using increasing concentrations of various oligonucleotides, it was observed that, by deleting or changing targeted residues in the binding site, it was possible to specifically decrease the binding of the decoy molecule to p50/p50 homodimers, while retaining the affinity for p65/p50 and cRel/p50 heterodimers.\nThe NF-κB gel shift assays (EMSA) were performed as follows. A double-stranded oligonucleotide containing a consensus NF-κB binding site (5′ […].GGC 3′) (SEQ ID NO: 26) was end-labeled with γ³²P-ATP using T4 Polynucleotide Kinase (Promega). One microgram of a nuclear extract prepared from LPS stimulated THP-1 cells (human monocyte cell line) was incubated with 35 fmol of radiolabeled probe in the presence or absence of competing unlabeled NF-κB double-stranded oligonucleotides (dsODN) or scrambled dsODN. The incubations were carried out at room temperature for 30 minutes in a 20 μl reaction volume composed of 10 mM Tris-HCl pH 8, 100 mM KCL, 5mM MgC12, 2mM DTT, 10% Glycerol, 0.1% NP-40, 0.025% BSA and 1 μg Poly-dIdC. The reactions were loaded onto a 6% polyacrylamide gel, subjected to electrophoresis and dried. The dried gels were imaged and quantitated using a Typhoon 8600 Phosphorlmager (Amersham) and ImageQuant software. The identity of the NF-κB proteins contained in complexes bound to the radiolabeled oligonucleotide probe were identified by pre-incubating the reactions for 5 minutes with individual antibodies specific for each member of the NF-κB family prior to the addition of the radiolabeled probe.", "units": {"IC50": "fold molar excess"}}
{"sequence": "TCGGACTTTCCCTC", "IC50": 62.5}
{"sequence": "TTGAGGACTTTCCAGGCTC", "IC50": 85}
{"sequence": "AGTTGAGGATTTCCCAGGC", "IC50": 84}
{"sequence": "AGTTGAGGGATTTCCAGGC", "IC50": 69}
{"sequence": "TCGGACTTTCCTC", "IC50": 97}
{"sequence": "AGTTGAGGATTTCCAGGC", "IC50": 82}
